Screens (PubChem BioAssay)
Only some compounds are listed: those with a hit (about 6.5% of all), similar ones and a draw of the others.
Spn PMK inh – blocks S. pneumoniae phosphomevalonate kinase. purified PMK, PK/LDH-coupled NADH absorbance 340 nm. inhibition, % at 10 µM. 0.49% of 65,000 active. AID 539;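 active = top-ranked compounds by inhibition in the single 10 µM screen, taking a fixed number of the strongest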;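 also: 0% = full reaction with DMSO carrier and 100% = background rate without enzyme reaction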
NADH coupling – inhibition of NAD/NADH coupling enzymes, library profiling. coupled PK/LDH NADH assays, four targets. IC50, µM (highest dose often 10 µM), for inactives: at the top dose inhibition. 0.02% of 65,000 active. AID 774;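 active = single-dose screening hits from any of four coupled enzyme assays that gave an IC50 when retested across doses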;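 also: the DPM-DC format reads NADH fluorescence rather than 340 nm absorbance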
DPM-DC inhibit – S. pneumoniae DPM-DC inhibition | calls only at 10 µM | 0.49% of 65,000 active | purified DPM-DC, PK/LDH coupled NADH fluorescence | AID 556;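 active = the 320 compounds with the highest percent inhibition in the single-dose primary screen, excluding strongly autofluorescent ones, cut at about 32% in these data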;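 also: kinetic rate of NADH fluorescence loss reporting ADP formed by the decarboxylase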
Spn MK inh – S. pneumoniae mevalonate kinase inhibition. purified MK, PK/LDH-coupled NADH absorbance 340 nm. inhibition, % at 10 µM. 0.48% of 65,000 active. AID 555;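 active = ranked among the strongest by inhibition in the single 10 µM screen, a fixed top-ranked set picked for dose follow-up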
Autofluor 339 – intrinsic fluorescence of library compounds, ex339/em460 – biochemical, MLSMR library, data from DPM-DC assay, artefact control, profiling panel; fluorescence fold increase at 10 µM; compound autofluorescence, ex339/em460 nm, NADH buffer; stronger effect = higher value; 1 = no-compound wells, NADH background; 5.5% of 65,000 active; AID 709;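 active = at 10 µM, mean starting fluorescence two-fold or more over control wells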;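 also: signal is the first read of a kinetic run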
Abs 340nm – compounds absorbing at 340 nm. compound absorbance at 340 nm, fold over control. fold change at 10 µM. 65,000 tested, under 10 active. AID 708;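 active = at 10 µM dose, initial 340 nm absorbance at least 2 fold that of control wells; inactive = change under 2 fold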;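 also: initial absorbance extrapolated from kinetic A340 decline of NADH oxidation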
* = called active by the depositor; i = inactive; · = no result given; + = active, no number.

SMILES | Spn PMK inh | NADH coupling | DPM-DC inhibit | Spn MK inh | Autofluor 339 | Abs 340nm
Cc1cc(C)n2cc(CSc3ncccc3C(=O)O)nc2n1 | 13 | 11% | · | 9 | 5* | 1
Cn1nnc(NC(=O)C(c2ccccc2)c2ccccc2)n1 | 7 | 4% | i | 4 | 1.1 | 1
Cn1c(/N=C/c2c[nH]c3ccccc23)nc2ccccc21 | 0 | 5% | i | 14 | 1.1 | 1.1
CCOc1ccc(CC(=O)C2C(=O)CCCC2=O)cc1OCC | 19 | 8% | i | 6 | 1.1 | 1
CCOC(=O)N1CCN(C(=O)CCc2c(C)nc3c(c(C)nn3-c3ccc(C)c(C)c3)c2C)CC1 | 13 | 11% | + | 7 | 2.6* | 0.98
O=c1c2cnn(-c3ccccc3Cl)c2ncn1Cc1cccnc1 | 16 | 8% | i | 9 | 1.1 | 0.97
COc1ccc(-n2nc3cc(C)c(NC(=O)c4cccnc4)cc3n2)cc1 | 10 | 14% | i | 8 | 3.3* | 1.1
Cc1cc(NC(=O)CCC(=O)N(c2ccc(F)cc2)C(C(=O)NC2CCCC2)c2ccncc2)no1 (configuration not stated) | 12 | 10% | i | 3 | 1.1 | 1
CCCCS(=O)(=O)Nc1ccc2ncn(C)c(=O)c2c1 | 9 | 8% | · | 7 | 3.5* | 1
O=C(OCn1nnc2ccccc2c1=O)C1CCCCC1 | 9 | 3% | i | 1 | 1.1 | 1
Nc1cc(C(=O)O)ccc1Nc1ccc(F)c(F)c1 | 10 | 4% | i | 0 | 1.1 | 1
O=C1CC(N2CCC(O)(c3ccc(Cl)cc3)CC2)C(=O)N1Cc1ccc(N2CCCC2=O)cc1 (configuration not stated) | 0 | 0% | i | 1 | 1.1 | 1.1
CC1CCCN(C(=O)c2cc3c(-c4ccc(Cl)cc4)nn(C)c3s2)C1 (configuration not stated) | 0 | 4% | i | 2 | 1 | 1
Cc1sc(NC(=O)c2oc3ccccc3c2C)c(C#N)c1C | 4 | 3% | · | 1 | 3.8* | 1.2
Cc1cc(N2CCCN(C)CC2)nc2cc(Cl)ccc12 | 1 | 1% | i | 0 | 1.6 | 1.1
CCOC(=O)N1CCN(C(=O)CN(c2ccc(OCc3ccccc3)cc2)S(C)(=O)=O)CC1 | 0 | 1% | i | 1 | 1.1 | 1.1
Cc1ccc2c(N)c(C)ccc2c1 | 11 | 10% | · | 9 | 3.7* | 1
CCC(Oc1ccc2c(c1)C(=O)CC(C)(C)O2)C(=O)NCCN1CCCCCC1 (configuration not stated) | 10 | 17% | · | 23 | 5* | 1.1
Cc1ccc2c(CC(=O)N3CCN(S(=O)(=O)c4ccc5c(c4)OCCO5)CC3)coc2c1 | 7 | 4% | i | 4 | 1.1 | 1
O=c1oc2c(CN3CCOCC3)c(O)ccc2c2c1CCC2 | 6 | 7% | · | 8 | 3.6* | 1.1
O=C(Nc1ccc2c(c1)CCC2)C1COc2ccccc2O1 (configuration not stated) | 15 | 8% | i | 0 | 2.1* | 1
COc1ccc(OC)c(C(C)NC(=O)c2ccco2)c1 (configuration not stated) | 7 | 4% | i | 5 | 1.1 | 1
COc1cccc(N2CCN(Cc3cccnc3)CC2)c1 | 0 | 6% | i | 51* | 1 | 1.1
COc1ccc2c(c1OC)C(=O)N1C(C(=O)O)Cc3c([nH]c4ccccc34)C21 (configuration not stated) | 4 | 4% | i | 1 | 2.2* | 1
COc1ccc(-n2nc(C(=O)NCC(=O)NCC3CCCO3)c3ccccc3c2=O)c(OC)c1 (configuration not stated) | 3 | 3% | i | 5 | 1.1 | 1
SMILES | Spn PMK inh | NADH coupling | DPM-DC inhibit | Spn MK inh | Autofluor 339 | Abs 340nm
CC1(C)Cc2c(C#N)c(N3CCN(C(=O)c4ccccc4)CC3)nc(-c3ccco3)c2CS1 | 0 | 4% | i | 2 | 1.6 | 1
CCc1c(C)sc(NC(=O)c2cc(-c3cc(OC)ccc3OC)on2)c1C#N | 17 | 9% | · | 0 | 5.1* | 1.1
O=c1c(-c2ccc(F)cc2)coc2cc(O)ccc12 | 0 | 5% | · | 9 | 2.2* | 1.1
CC(=O)c1cc(OC(=O)c2ccncc2)ccc1OC(=O)c1ccncc1 | 0 | 2% | i | 6 | 1.1 | 1
CC(=O)Nc1ccc(S(=O)(=O)N2CCN(CC(=O)NC3CCCC3)CC2)cc1 | 0 | 5% | i | 11 | 1.1 | 1
Cc1ccc2nc3c(cc(C(=O)NCc4cccnc4)c(=N)n3C(C)C)c(=O)n2c1 | 11 | 7% | · | 3 | 5* | 1
CCCCC(=O)Nc1ccc2oc(-c3cccnc3)nc2c1 | 8 | 7% | · | 6 | 3.9* | 1
CCN1CCN(C(c2cccs2)C(C)NC(=O)C(C)C)CC1 (configuration not stated) | 0 | 0% | i | 0 | 1.1 | 1.1
CCOC(=O)C1C(=O)CC(C)(O)C(C(=O)OCC)C1c1ccccc1OC (configuration not stated) | 3 | 6% | i | 16 | 1.1 | 1
O=C(c1noc2c1CCCCC2)N1CCOCC1 | 15 | 11% | i | 7 | 0.91 | 0.96
COc1cc(-n2c(C)nc3cc(C(=O)N4CCOCC4)ccc32)cc(OC)c1OC | 18 | 6% | i | 0 | 1.1 | 1
CCOc1ccc(Cc2nn[nH]n2)cc1 | 8 | 2% | i | 5 | 1 | 1
COc1ccccc1N1CCN(S(=O)(=O)c2cnc[nH]2)CC1 | 7 | 4% | i | 6 | 1.1 | 1
COc1cc(OC)cc(C(=O)N2CCN(C(=O)c3cccc(F)c3)CC2)c1 | 8 | 6% | i | 9 | 1.1 | 1
CCN(CC)Cc1c(O)ccc2c(-c3ccccc3)cc(=O)oc12 | 10 | 9% | · | 7 | 2.1* | 1.1
CCC(=O)Nc1nc2ccccc2n1Cc1ccc(C)cc1 | 0 | 0% | i | 0 | 1.1 | 1
O=c1c2cc(N3CCOCC3)ccc2[nH]c(=S)n1Cc1ccccn1 | 14 | 17% | + | 4 | 3.5* | 1.1
CCOc1ccccc1OCC(=O)Nc1nnc(COC)s1 | 14 | 4% | i | 4 | 1 | 0.98
CCS(=O)(=O)NCCc1csc(C)n1 | 8 | 28% | i | 77* | 1.1 | 1
Cc1c(Cc2ccccc2)c(=O)oc2c(C)c(OCc3nn[nH]n3)ccc12 | 12 | 9% | · | 5 | 3.9* | 1.1
COc1ccc(CCNC(=O)CN2CCCc3ccccc32)cc1OC | 9 | 3% | i | 0 | 1 | 1
Cc1ccc(S(=O)(=O)n2nc(-c3ccco3)nc2SCc2ccccc2)cc1 | 0 | 2% | i | 5 | 1.1 | 1.1
